# Screening results deposited in PubChem by Sanford-Burnham Center for Chemical Genomics.
# Peg3 promoter = Peg3 promoter-driven luciferase inhibitors, primary screen, cell-based, HeLa, luciferase luminescence; HeLa PEG-Prom luciferase reporter, overnight; inhibition, % at 20 µM; actives 1.7% (n = 360,000); AID 588405, 2011;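 active means inhibition of at least 50% at 20 µM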
# HIF-2a block = HIF-2a reporter inhibitors, primary screen, luminescence, 786-0 RCC cells | 786-0 RCC cells HIF-2a reporter, luciferase luminescence, overnight | inhibition, % at 18.8 µM | actives 0.72% (n = 360,000);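 active means inhibition of the luminescence signal of 40% or more relative to plate controls, in a single-dose primary screen at 18.75 µM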
# TWEAK Fn14 block = inhibitors of TWEAK-Fn14 signaling, primary screen, luciferase reporter cells, uHTS | actives 2% (n = 360,000) | TWEAK-stimulated Fn14 reporter cells, luciferase luminescence, 8 h | inhibition, % at 10 µM | AID 1159606, 2016; in the data active means inhibition above about 50%
# TROY signal inh = inhibitors of TROY-driven NF-kB signaling, primary screen, Q293 LMP1-TROYcd cells, NF-kB luciferase, uHTS | Q293 LMP1-TROYcd NF-kB luciferase reporter, 4 h | actives 0.98% (n = 360,000) | inhibition, % at 10 µM;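 active means compounds whose plate-normalised and pattern-corrected inhibition of the luciferase reporter signal at the single screening dose is 50% or more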
# KKLEB tox = cytotoxicity in KKLEB CF airway cells, primary screen, cytotoxicity control for CF NF-kB inhibitor project, cell-based, uHTS, fluorescence assay plates; activity change (cytotoxicity), % at 5 µM; KKLEB CF airway cells viability, ATPlite luminescence, overnight; stronger effect = lower value; cells stimulated with P. aeruginosa culture filtrate; actives 0.36% (n = 360,000);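 active means corrected activity change at or below -50% at 5 µM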
# CF NFkB block = inhibitors of PAF-induced NF-kB signaling, primary screen, cell-based, GFP fluorescence, uHTS; KKLEB NF-kB-GFP reporter, GFP fluorescence overnight; inhibition, % at 5 µM; actives 0.86% (n = 360,000);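 active means at least 50% inhibition at 5 µM, scaled per plate between neutral and stimulator controls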;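 further: PAF is a Pseudomonas aeruginosa culture filtrate used as stimulus; plate controls were PAF-stimulated DMSO wells for no effect and unstimulated DMSO wells for full effect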
# Mdm2-MdmX confirm = retested Mdm2-MdmX interaction blockers, confirmation, cell-based, luminescence, single concentration, set 2. AID 504601, 2011. shares compounds with HIF-2a block. actives 99% (n = 740). inhibition, % at 8 µM. SaOS-2 split-luciferase Mdm2/MdmX complementation;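 active means mean inhibition of the luminescence signal across two replicates at or above 26 percent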
# Target sequence (O15151 whole entry, looked up): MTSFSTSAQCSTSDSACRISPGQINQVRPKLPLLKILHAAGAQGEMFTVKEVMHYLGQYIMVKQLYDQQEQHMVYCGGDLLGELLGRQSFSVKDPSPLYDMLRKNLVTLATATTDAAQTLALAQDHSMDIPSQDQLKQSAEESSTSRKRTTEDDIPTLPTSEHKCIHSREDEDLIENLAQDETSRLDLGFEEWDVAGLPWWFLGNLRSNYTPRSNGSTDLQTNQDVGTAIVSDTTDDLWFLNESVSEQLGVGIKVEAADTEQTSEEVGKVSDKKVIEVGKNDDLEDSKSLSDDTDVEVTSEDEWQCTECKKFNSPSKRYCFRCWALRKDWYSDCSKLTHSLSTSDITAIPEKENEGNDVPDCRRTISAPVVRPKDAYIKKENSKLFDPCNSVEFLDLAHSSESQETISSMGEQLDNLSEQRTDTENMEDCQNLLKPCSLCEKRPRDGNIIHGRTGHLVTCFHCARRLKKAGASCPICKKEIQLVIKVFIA
# Target sequence (Q00987 whole entry, looked up): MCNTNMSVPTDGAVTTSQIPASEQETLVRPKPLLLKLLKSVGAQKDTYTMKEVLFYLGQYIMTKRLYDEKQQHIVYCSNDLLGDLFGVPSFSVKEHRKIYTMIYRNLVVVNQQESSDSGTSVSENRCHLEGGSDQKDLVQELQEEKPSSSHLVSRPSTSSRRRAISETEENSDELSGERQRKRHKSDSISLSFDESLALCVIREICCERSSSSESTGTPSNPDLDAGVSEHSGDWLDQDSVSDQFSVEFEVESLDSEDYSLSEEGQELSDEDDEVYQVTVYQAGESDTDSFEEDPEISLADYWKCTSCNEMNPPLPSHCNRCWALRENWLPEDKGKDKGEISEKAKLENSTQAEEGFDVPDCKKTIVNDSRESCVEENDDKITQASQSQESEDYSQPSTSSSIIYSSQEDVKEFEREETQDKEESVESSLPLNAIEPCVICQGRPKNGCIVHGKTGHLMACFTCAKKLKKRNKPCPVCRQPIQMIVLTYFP
# HIF-2a inh conf = HIF-2a reporter inhibitor retest, confirmation, luminescence, 786-0 RCC cells; inhibition, % at 18.8 µM; actives 56% (n = 1,800); HIF-2a luciferase reporter luminescence, overnight; shares compounds with HIF-2a block;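 active means mean inhibition across four replicates of at least 40 percent at the single tested concentration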
# HIF-1a cs = HIF-1a luciferase reporter signal reduction – MiaPaCa-2 cells, single concentration, counter-screen for HIF-2a inhibitor project, confirmation | MiaPaCa-2 HIF-1a luciferase reporter, desferoxamine, overnight | inhibition, % at 18.8 µM | actives 72% (n = 1,800) | shares compounds with HIF-2a block;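 active means mean inhibition of the reporter signal across four replicates at the single tested dose of 50% or more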
# Numbers without * were called inactive; nt = no result given. Shown are actives, neighbours in structure and some others; about 4% of the full set was active somewhere.
SMILES,Peg3 promoter,HIF-2a block,TWEAK Fn14 block,TROY signal inh,KKLEB tox,CF NFkB block,HIF-2a inh conf,HIF-1a cs,others
CCOC(=O)c1ccc(NC(=O)Cn2ncc(Cl)c(Cl)c2=O)cc1,104*,89*,99*,75*,-95*,89*,98*,105*,Mdm2-MdmX confirm=103*
CCCc1nnc(NC(=O)c2nc(S(=O)(=O)Cc3cccc(C)c3)ncc2Cl)s1,109*,69*,93*,57*,-90*,94*,22,106*,
CC(C)NC(=O)c1c(O)c2ccccc2[nH]c1=O,-30,-101,-9,-35,4,0,nt,nt,Mdm2-MdmX confirm=92*
CCCC(=O)OCCNc1cc(Sc2nccn2C)c2nonc2c1[N+](=O)[O-],110*,87*,42,18,-1,48,82*,104*,
COc1ccc(S(=O)(=O)N2CCCC2CNC(=O)C(=O)NCc2ccccc2Cl)cc1 (stereo not given),32,19,-10,4,-4,4,nt,nt,
COc1cccc(NC(=O)N(C)C[C@H]2Oc3cc(C#Cc4ccncc4)ccc3S(=O)(=O)N([C@H](C)CO)C[C@H]2C)c1,17,43*,31,10,-16,-2,19,38,
CCOc1ccc(N(CC(=O)Nc2c(C)cc(C)cc2C)C2=NC3CS(=O)(=O)CC3S2)cc1 (stereo not given),9,4,32,-1,7,-3,nt,nt,
CC1=CC(=C2C(=O)c3ccccc3C2=O)C=C(C)O1,-172,-225,-27,-51,14,-47,nt,nt,
COc1ccc(C2=NOC(Cn3nc(-c4ccccc4)cc3C(=O)NCc3ccccc3OC)C2)cc1 (stereo not given),7,12,2,0,-11,16,nt,nt,
CCOc1cc(CNc2ccc3c(c2)OCCO3)cc(Br)c1OC,46,45*,94*,85*,-36,41,67*,98*,
CNC[C@H](CC1CCCCC1)NC[C@H](CO)NCCc1cccc(C(F)(F)F)c1,101*,2,-23,-16,-19,31,nt,nt,Mdm2-MdmX confirm=103*
COc1cc(/C=C(/C(=O)c2cccs2)c2nc3ccccc3[nH]2)cc(OC)c1O,100*,79*,28,-54,-7,35,57*,102*,Mdm2-MdmX confirm=103*
OCCCNc1ncnc2c1ncn2[C@H]1CN(Cc2ccc(Cl)cc2)C[C@@H](CO)O1,-8,13,-5,5,6,1,nt,nt,
CC(OC(=O)CSc1ccc([N+](=O)[O-])cc1)C(=O)NC1CC1 (stereo not given),-16,13,-9,2,1,-8,nt,nt,
Cc1csc(SCC(=O)NC(C)C2CC3CCC2C3)n1 (stereo not given),2,14,15,0,-8,22,nt,nt,
O=C(NCCCN1CCOCC1)c1ccc(-n2nc(C(F)(F)F)cc2-c2cccs2)cc1,55*,45*,4,27,-24,45,30,66*,
COc1ccccc1Oc1cc(C#N)c(C#N)cc1-n1nnc2ccccc21,23,46*,8,18,-4,7,20,54*,
O=S(=O)(CCSc1nc2ccccc2s1)c1nc2ccccc2s1,58*,57*,83*,69*,-43,73*,25,69*,Mdm2-MdmX confirm=103*
Cc1nn(-c2ccccc2)c(Cl)c1CN(C(=O)CCl)c1ccc(Cl)cc1,103*,96*,-2,3,-97*,91*,99*,106*,
O=C(N/N=C/c1ccc([N+](=O)[O-])s1)c1ccccc1Br,28,70*,21,-2,1,-15,76*,91*,
CCC(=O)Nc1ccc(C(=O)Cn2ncc(Cl)c(Cl)c2=O)cc1,106*,90*,76*,17,-4,44,-9,105*,
O=C(O)COc1ccc2oc3ccccc3c2c1,14,53*,36,23,5,-3,68*,30,
CC(C)(C)[C@H]1CCC(=O)N([C@H](CN=[N+]=[N-])Cc2ccccc2)CC1,15,6,9,-5,6,-6,nt,nt,
COc1ccc(NC(=O)C(=O)NCC2CCCN2S(=O)(=O)c2ccc(C)cc2)cc1 (stereo not given),-5,42*,-9,36,-19,52*,33,49,
CSc1n[nH]c2nc3c(c(=O)n12)C1(CCCCC1)Cc1ccccc1-3,-10,-3,8,18,12,-45,nt,nt,
SMILES,Peg3 promoter,HIF-2a block,TWEAK Fn14 block,TROY signal inh,KKLEB tox,CF NFkB block,HIF-2a inh conf,HIF-1a cs,others
COc1ccc(C2c3c(-c4ccccc4O)n[nH]c3C(=O)N2CCc2ccc(OC)c(OC)c2)cc1 (stereo not given),26,36,41,18,-11,7,nt,nt,
CC(=O)NC1=C(Nc2ccc(N(C)C)cc2)C(=O)c2ccccc2C1=O,-247,-213,43,24,1,0,nt,nt,
COc1cccc(Cn2cnc(-c3ccccc3OC)c2C2CC2)c1,nt,-13,-5,17,nt,nt,nt,nt,
O=S(=O)(C/C(=C/CO)S(=O)(=O)c1ccccc1)c1ccccc1,95*,87*,66*,33,-26,99*,98*,105*,Mdm2-MdmX confirm=102*
CCCCCc1ccc(OCCCC[n+]2ccc(C)cc2)c(CCCCC)c1,100*,11,68*,50*,-67*,75*,nt,nt,Mdm2-MdmX confirm=103*
COc1cc(C(=O)Oc2cc(N)n(S(=O)(=O)c3ccc(F)cc3)n2)cc(OC)c1OC,12,7,24,32,-15,17,nt,nt,
CCOc1ccc(-n2cnc3scc(-c4ccc(OC)c(OC)c4)c3c2=O)cc1,17,41*,8,18,0,13,15,26,
CCC(CC)c1nnc(NC(=O)c2cccc(S(=O)(=O)N3CCc4ccccc43)c2)s1,9,3,41,39,-1,5,nt,nt,
O=C1/C(=C/c2cccc([N+](=O)[O-])c2)CSc2ccc(Cl)cc21,-8,-2,-16,-13,-12,5,nt,nt,
FC(F)(F)c1cc(Cl)c2nc(-c3ccccc3)c(Cc3ccccc3)n2c1,-1,-32,16,13,-3,-1,nt,nt,
